The results in this text go back to PubChem BioAssay (NCATS).

SMILES strings stand for the structures. Records with an inconclusive call do not appear. Active and inactive are the calls of the source. The call rests on the fitted dose curve; in most records, active means well fitted curve in the direction sought with a large enough effect; inconclusive means small, poorly fitted or top-dose-only effect, or another doubt; inactive means no such curve, though single readings can be large; an effect the other way counts as inactive or inconclusive.
Potency means the concentration at half of the fitted maximal effect.

Sequence of ATP-dependent 6-phosphofructokinase (Trypanosoma brucei brucei) (O15648 whole entry, looked up): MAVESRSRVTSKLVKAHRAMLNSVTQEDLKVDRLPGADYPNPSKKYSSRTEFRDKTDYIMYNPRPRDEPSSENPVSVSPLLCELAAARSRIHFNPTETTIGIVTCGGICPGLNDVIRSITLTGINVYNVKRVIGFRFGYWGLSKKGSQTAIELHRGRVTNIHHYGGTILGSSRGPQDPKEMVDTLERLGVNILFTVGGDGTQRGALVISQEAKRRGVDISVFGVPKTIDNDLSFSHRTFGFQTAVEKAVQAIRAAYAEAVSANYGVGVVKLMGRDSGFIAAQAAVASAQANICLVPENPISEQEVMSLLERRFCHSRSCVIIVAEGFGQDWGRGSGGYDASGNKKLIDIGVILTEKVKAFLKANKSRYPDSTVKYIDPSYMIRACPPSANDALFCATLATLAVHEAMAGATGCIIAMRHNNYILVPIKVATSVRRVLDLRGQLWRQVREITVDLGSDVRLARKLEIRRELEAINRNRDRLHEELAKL

In the first experiment the target is ATP-dependent 6-phosphofructokinase (Trypanosoma brucei brucei) (UniProt O15648). The experiment is described as follows: qHTS Validation Assay to Find Inhibitors of T. brucei phosphofructokinase (AID 485368).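 On activity change, negative = inhibition: 0% = full PFK enzyme control and -100% = wells without enzyme.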 Particulars: T. brucei PFK enzyme assay, qHTS 7-point titration; series mostly up to 57.5 µM; activity change, negative = inhibition: at the top concentration. The essentials:
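Luminescent ADP detection measures PFK turnover of fructose-6-phosphate (0.5 mM) with ATP (0.1 mM) at pH 8.0. Reaction runs 45 min at room temperature with 1.25 nM enzyme; inhibitors tested as titrations up to 57 uM.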
For the molecule `COc1cccc(C(=O)NCCN2CCN(c3ccc(Cl)cc3)CC2)c1`, the molecule was classed as inactive.
On the same count and under the same terms, as for `O=c1[nH]c2cc([N+](=O)[O-])c([N+](=O)[O-])cc2[nH]c1=O`, the entry is “inactive”.
Turning to `O=C1NC(O)=NC1(c1ccccc1)c1ccccc1`, the “activity change, negative = inhibition” value is 5.27% (inactive).
With `CC(=O)SCC[N+](C)(C)C`, the outcome was inactive.
Turning to `CC(C)NCC(O)COc1cccc2ccccc12` (centres undefined), the result was inactive.
In the case of `O=C(O)/C=C/C(O)c1ccc(Cl)cc1` (centres undefined), the “activity change, negative = inhibition” value was 2.72% (inactive).
Still for that read-out and setting: next, `O=C(O)[C@@H]1C[C@H](C(=O)O)N1`: 17.7% (inactive).
For the molecule `Cc1ccc(C(=O)O[C@H](C(=O)O)[C@@H](OC(=O)c2ccc(C)cc2)C(=O)O)cc1` (tested in a mixture with another compound), the molecule was called inactive.
In the case of `CN1C2CCC1CC(OC(=O)C(O)c1ccccc1)C2` (centres undefined), the call was inactive.
Still for that read-out and setting: next, `N[C@@H](CC(=O)O)C(=O)O`: “inactive”; `O=C(O)c1cc(=O)c2c(Cl)cc(Cl)cc2[nH]1`: “inactive”.
Take `O=C(O)CC1CCCc2ccccc2C1O` (centres undefined): the result was inactive.
On to `Cc1ccc(O)c(N=Nc2ccccc2)n1`, for which the Potency is 15.1 µM (active).
For `NC(=O)C(=O)O`, the call was inactive.
For the molecule `CCCCN1CCC(n2c(=O)[nH]c3ccccc32)CC1`, the molecule was classed as inactive.
As to `CC1CN(S(=O)(=O)c2cccc3cnccc23)CCN1` (centres undefined), the call was inactive.
`O=C(Nc1cccc(C(=O)Nc2ccc(S(=O)(=O)O)c3cc(S(=O)(=O)O)cc(S(=O)(=O)O)c23)c1)Nc1cccc(C(=O)Nc2ccc(S(=O)(=O)O)c3cc(S(=O)(=O)O)cc(S(=O)(=O)O)c23)c1`: the Potency is 0.0379 µM (active).
With `O=C(O)CNC(=O)C(CS)Cc1ccccc1` (centres undefined), the result was inactive.
Turning to `CN(C)C(N)=NCCC[C@H](N)C(=O)O`, the molecule was classed as inactive.

Test system in the next experiment: not listed separately
The experiment is described as follows: Quantitative high throughput screen for delayed death inhibitors of the malarial parasite plastid, 96 hour incubation (AID 488745). Further: nearly all actives have a fitted effect of over 70% in size.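 On activity change, negative = inhibition: luciferase-expressing P. falciparum in erythrocytes at 2% hematocrit and 0.1% parasitemia; on the % scale 0 is the no-effect control and ±100 the full control effect.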 Particulars: Plasmodium falciparum growth; series mostly up to 28.7 µM; activity change, negative = inhibition: at the top concentration. In short, it runs like this: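 Luciferase-expressing P. falciparum, infected RBCs 2% Hct/0.1% parasitemia (final); 96 h cpd exposure, 37 C, 5% CO2; RPMI 1640 + 0.5% Albumax, bicarbonate, gentamycin. Readout: luminescence loss = growth inhibition.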
Consider `COc1cccc(C(=O)NCCN2CCN(c3ccc(Cl)cc3)CC2)c1`, for which the “activity change, negative = inhibition” value was -8.59% (inactive).
Same read-out and setting: as for `O=C(O)[C@@H]1C[C@@H](C(=O)O)N1`, the figure is -0.413% (inactive); as for `COc1cccc(OC)c1OCCNCC1COc2ccccc2O1` (centres undefined), 3.74% (inactive).
On the same count and under the same terms, next, `O=c1[nH]c2cc([N+](=O)[O-])c([N+](=O)[O-])cc2[nH]c1=O`: -10.2% (inactive); `O=C1NC(O)=NC1(c1ccccc1)c1ccccc1`: 2.51% (inactive).
Still for that read-out and setting: as for `c1ccc(-c2ccccn2)nc1`, the figure is 1.89% (inactive).
As for `CC(=O)SCC[N+](C)(C)C`, the “activity change, negative = inhibition” value is -12.4% (inactive).
Same read-out and setting: next, `O=C(O)/C=C/C(O)c1ccc(Cl)cc1` (centres undefined): -0.646% (inactive).
As to `O=C(O)[C@@H]1C[C@H](C(=O)O)N1`, the “activity change, negative = inhibition” value is -12.5% (inactive).
On the same count and under the same terms, next, `Cc1ccc(C(=O)O[C@H](C(=O)O)[C@@H](OC(=O)c2ccc(C)cc2)C(=O)O)cc1` (tested in a mixture with another compound): 5.79% (inactive); `CN1C2CCC1CC(OC(=O)C(O)c1ccccc1)C2` (centres undefined): -0.607% (inactive).
Take `C[N+](C)(CCCCCC[N+](C)(C)CCCN1C(=O)c2cccc3cccc(c23)C1=O)CCCN1C(=O)c2cccc3cccc(c23)C1=O`: the Potency is 0.928 µM (active).
For `N[C@@H](CC(=O)O)C(=O)O`, the “activity change, negative = inhibition” value was 14.4% (inactive).
The same measure, in the same setting: next, `CC(C)NC[C@H](O)COc1cccc2[nH]ccc12`: -0.184% (inactive).
Regarding `O=C(O)c1cc(=O)c2c(Cl)cc(Cl)cc2[nH]1`, the “activity change, negative = inhibition” value is -11.9% (inactive).
In the case of `COc1ccccc1CNCCCCCCNCCCCCCCCNCCCCCCNCc1ccccc1OC`, the Potency was 1.04 µM (active).
As for `O=C(O)CC1CCCc2ccccc2C1O` (centres undefined), the “activity change, negative = inhibition” value was 21.3% (inactive).
On to `COc1cc(C(O)CO)ccc1OS(=O)(=O)O` (centres undefined), for which the “activity change, negative = inhibition” value is -22.1% (inactive).
Same read-out and setting: as for `Cc1ccc(O)c(N=Nc2ccccc2)n1`, the figure is 4.16% (inactive); as for `CC1(C)CCC=[N+]1[O-]`, 0.36% (inactive).
For the molecule `NC(=O)C(=O)O`, the “activity change, negative = inhibition” value was -0.67% (inactive).
Consider `CCCCN1CCC(n2c(=O)[nH]c3ccccc32)CC1`, for which the “activity change, negative = inhibition” value was 19.3% (inactive).
On the same count and under the same terms, next, `CC1CN(S(=O)(=O)c2cccc3cnccc23)CCN1` (centres undefined): -13.1% (inactive); `O=C(Nc1cccc(C(=O)Nc2ccc(S(=O)(=O)O)c3cc(S(=O)(=O)O)cc(S(=O)(=O)O)c23)c1)Nc1cccc(C(=O)Nc2ccc(S(=O)(=O)O)c3cc(S(=O)(=O)O)cc(S(=O)(=O)O)c23)c1`: 10% (inactive).
Still for that read-out and setting: next, `O=C(O)CNC(=O)C(CS)Cc1ccccc1` (centres undefined): 2.62% (inactive); `CN(C)C(N)=NCCC[C@H](N)C(=O)O`: -17.4% (inactive).
For the molecule `C=CC(N)CCC(=O)O` (centres undefined), the “activity change, negative = inhibition” value is 2.07% (inactive).
For the molecule `NCCNC(=O)c1ncsc1-c1cccc(F)c1`, the “activity change, negative = inhibition” value is 28% (inactive).
Turning to `NCCCCC(=O)O`, the “activity change, negative = inhibition” value was -3.07% (inactive).
For `NCCCCCCCCCCN`, the “activity change, negative = inhibition” value was 7.29% (inactive).

Test system in the next experiment: not listed separately
The experiment is described as follows: Quantitative high throughput screen for delayed death inhibitors of the malarial parasite plastid, 48 hour incubation (AID 488752). Further: nearly all actives have a fitted effect of over 65% in size. On activity change, negative = inhibition: on the % scale 0 is the no-effect control and ±100 the full control effect. Particulars: Plasmodium falciparum growth; series mostly up to 28.7 µM; activity change, negative = inhibition: at the top concentration. In short, it runs like this:
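Luciferase-expressing P. falciparum in RBCs, 2% Hct, 0.1% parasitemia final; RPMI 1640 + 0.5% Albumax; 48 h, 37 C, 5% CO2; luminescence readout, signal drop = growth inhibition.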
Take `O=C(O)[C@@H]1C[C@@H](C(=O)O)N1`: the “activity change, negative = inhibition” value is -1.94% (inactive).
With `COc1cccc(OC)c1OCCNCC1COc2ccccc2O1` (centres undefined), the “activity change, negative = inhibition” value is -7.81% (inactive).
Still for that read-out and setting: as for `O=C1NC(O)=NC1(c1ccccc1)c1ccccc1`, the figure is -0.822% (inactive); as for `c1ccc(-c2ccccn2)nc1`, 0.904% (inactive); as for `CC(=O)SCC[N+](C)(C)C`, 0.165% (inactive).
The same measure, in the same setting: next, `O=C(O)/C=C/C(O)c1ccc(Cl)cc1` (centres undefined): 1.31% (inactive); `O=C(O)[C@@H]1C[C@H](C(=O)O)N1`: -13.2% (inactive); `Cc1ccc(C(=O)O[C@H](C(=O)O)[C@@H](OC(=O)c2ccc(C)cc2)C(=O)O)cc1` (tested in a mixture with another compound): 8.97% (inactive).
The same measure, in the same setting: as for `CN1C2CCC1CC(OC(=O)C(O)c1ccccc1)C2` (centres undefined), the figure is -6.76% (inactive).
As to `C[N+](C)(CCCCCC[N+](C)(C)CCCN1C(=O)c2cccc3cccc(c23)C1=O)CCCN1C(=O)c2cccc3cccc(c23)C1=O`, the Potency was 0.294 µM (active).
On to `N[C@@H](CC(=O)O)C(=O)O`, for which the “activity change, negative = inhibition” value was -15.8% (inactive).
Regarding `CC(C)NC[C@H](O)COc1cccc2[nH]ccc12`, the “activity change, negative = inhibition” value was 15.8% (inactive).
As to `O=C(O)c1cc(=O)c2c(Cl)cc(Cl)cc2[nH]1`, the “activity change, negative = inhibition” value is 9.12% (inactive).
Regarding `COc1ccccc1CNCCCCCCNCCCCCCCCNCCCCCCNCc1ccccc1OC`, the Potency was 2.94 µM (active).
As for `O=C(O)CC1CCCc2ccccc2C1O` (centres undefined), the “activity change, negative = inhibition” value is 0.319% (inactive).
Still for that read-out and setting: as for `COc1cc(C(O)CO)ccc1OS(=O)(=O)O` (centres undefined), the figure is 6% (inactive).
On the same count and under the same terms, as for `Cc1ccc(O)c(N=Nc2ccccc2)n1`, the figure is 9.23% (inactive); as for `CC1(C)CCC=[N+]1[O-]`, 7.02% (inactive); as for `O=c1[nH]c2cc(Cl)c(Cl)cc2[nH]c1=O`, 21.8% (inactive).
The same measure, in the same setting: next, `NC(=O)C(=O)O`: -2.57% (inactive); `CCCCN1CCC(n2c(=O)[nH]c3ccccc32)CC1`: 11.2% (inactive); `CC1CN(S(=O)(=O)c2cccc3cnccc23)CCN1` (centres undefined): -0.0563% (inactive).
`Oc1ccc(C2CNCc3sccc32)cc1O` (centres undefined): the “activity change, negative = inhibition” value was -105% (inactive).
On the same count and under the same terms, next, `O=C(Nc1cccc(C(=O)Nc2ccc(S(=O)(=O)O)c3cc(S(=O)(=O)O)cc(S(=O)(=O)O)c23)c1)Nc1cccc(C(=O)Nc2ccc(S(=O)(=O)O)c3cc(S(=O)(=O)O)cc(S(=O)(=O)O)c23)c1`: 8.52% (inactive).
Still for that read-out and setting: next, `O=C(O)CNC(=O)C(CS)Cc1ccccc1` (centres undefined): -2.47% (inactive); `CN(C)C(N)=NCCC[C@H](N)C(=O)O`: -2.01% (inactive); `C=CC(N)CCC(=O)O` (centres undefined): 13% (inactive).
As to `NCCNC(=O)c1ncsc1-c1cccc(F)c1`, the “activity change, negative = inhibition” value was -13.6% (inactive).
Same read-out and setting: next, `NCCCCC(=O)O`: 10.8% (inactive).
As for `NCCCCCCCCCCN`, the “activity change, negative = inhibition” value is 11.7% (inactive).
